According to the supplement of paper PMC6555819:

tested on: VDR:RXRa (NR concentration 270 nM, RXRa partner concentration 90 nM); assay: PBM binding z-score (relative to random genomic background probes); higher = stronger binding; sequences stand for … in GC…GCGATTGACAGCGTAGAATGAAGG
Protocol: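 Protein-binding microarray (Agilent 4x180K custom design, double-stranded 60-nt probes: 5' GC cap, 34-nt variable region, 24-nt constant primer region; full probe sequence given). Purified or IVT nuclear receptor:RXRα heterodimers (3:1 NR:RXRα, mostly 270:90 nM) or homodimers were incubated for 1 h in PBS with 2% milk and no ligand, then detected with Alexa488 antibodies. Fluorescence from o1-orientation probes (~5 replicates averaged) was converted to z-scores against 500 random hg19 background probes. Variable regions are seed direct-repeat (DR0–DR5) sites, all their single-nucleotide variants and half-site ablations.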

| Sequence | PBM binding z-score |
| --- | --- |
| ACTTACGGGTCAAGGAGGTTATAGCACGCGTATA | 6.7 |
| ATCGAAAGGTCGAAGGTGAGTACACCCACCCGAA | 3.97 |
| CCGAGCAGGTTACGAGGGGGCATTCAGTGCGAAT | 5.27 |
| CGTCCAAGGTCAAGGTGAGTGAAAGAGACTCGAA | 4.01 |
| CTATGTAGGTTAAGGGGGTCATTCAATTTGAAAG | 7.18 |
| CCGATTAGGTTACGAGGGGGCATTCAGTGCGAAT | 5.1 |
| CGTCCAAGGTCAATGCTAGCTCAGTGAAAGCATT | 3.63 |
| TAGCCTCGGTCATTCAGGGGCCAGTATAGAAAGC | 0.169 |
| TCTCGGAGGACACGAAAAGTCAGAGCTCGACATC | -0.0283 |
| CCTAGCCGGCCAATCTGGGTCACTCAAGGCTTGA | 0.613 |
| TAGCCTAAGTCATGGGCCAGTATACCACGCGAAC | -0.25 |
| CGAACTAGGTCAAAGCACAGTGAAAGGCGACGTA | 1.2 |
| CCTTACAGGTCACGAGGTTATAGCACGACGAGCG | 5.04 |
| AGACAAAGTTCAGGACGAGGTAACGTAAAGCACG | 2.91 |
| TCGAGTAGGTTACGGGGGCACTCAGGGATGAAGA | 3.33 |
| AGTCAAAGTTGATCTAGGTAACGTAAGATATGCT | 0.0495 |
| TAGCCTAGGTCATTGGGCTAGTATAGTACGCATC | 2.03 |
| ACTAATTGGTCAGCTGAGGTCACACACAATTCGG | 4.77 |
| CTCGAAAGGTCGTGCTCAGGTGAGTACACCAAAC | 3.6 |
| TCATATAGGTAATCAGGTGAAAGTCCGTAAGTTA | 1.19 |

| Sequence | PBM binding z-score |
| --- | --- |
| TGGCCTAGGTCATGGGCCAGTATACCACGCGAAC | 1.62 |
| TAGCCTAGGCCATGGGCCAGTATACCACGCGAAC | -0.852 |
| CGAACTACGTCACCAGGACAGTGAAGAGGTTGGA | -0.211 |
| TCTAGTTGGTTACGGAGGTCACACACGACGGGTA | 4.27 |
| CGAACTAGGTCACAAGGACAGTGAAGAGGTTGGA | 1.83 |
| CCGAGTAGGTTACGAGGGGGCCTTCAGTGCGAAT | 1.73 |
| CCGGGTAGGTTACGAGGGGGCATTCAGTGCGAAT | 5.31 |
| CGAACTAGGTCAAAGGTCAGTGAAAGGCGACGTA | 5.88 |
| AATACAGGGTCATTAGGCCAGAGTAGGTACGAAT | 4.61 |
| TCGAGTCGGTTACGGGGGCATTCAGGGATGAAGA | 2.73 |
| CTATGTAGGTTAAGGTGGTCATTCAGTTTGAAAG | 2.29 |
| GGAACGAGCGCAAAGTTGATAGCATCTGTCGACG | -0.765 |
| TCTTGTAGGTCAAAGGTTAAGAAAGCCGAAGCCT | 4.54 |
| CGAACTAGGTCACCAGGTCAGTGAAGAGGTTGGA | 3.92 |
| CCTTACGGGTCACGGTTATAGCACGGGTGGTACG | 3.87 |
| ATATGTAGGTTAGGGTCATCCAGAAAGTAGGGAA | 4.46 |
| CTATGTAGGTTAAGGGGGTCATTCACTTTGAAAG | 7.21 |
| CGAGCTAGGTCAAAGGACAGTGAAAGGCGACGTA | 0.97 |
| CCTACTGGGCCACTCAGAGGTCATTGATCATATG | 4.06 |
| AGTCAGAGTTCATCTAGGTAACGTAAGATATGCT | 5.48 |
